Screens (PubChem)
Hits are enriched below; roughly 2.4% of the tested compounds scored in any of these assays.
MEKK2 mut-MEK5 = MEK5 binding signal on mutant MEKK2 PB1, primary screen, biochemical, multiplex bead flow cytometry, Alexa488-MEK5; 290,000 tested, 0.35% active; percent response, % at 10 µM; Alexa488-MEK5 binding to MEKK2 mutant; in the data active = percent response above about 24%, passing the limit was not always enough
Arbovirus anti = antivirals against arbovirus infection, primary screen, cell-based, full library, 10K replicate subset; AID 1251, 2008; inhibition, % at 10 µM; arbovirus infection cell-based antiviral screen; 200,000 tested, 0.37% active; in the data active = inhibition above about 30%
Pf gametocyte = late stage P. falciparum gametocyte viability inhibitors, primary screen, ATP luminescence, HTS; 150,000 tested, 0.065% active; P. falciparum stage V gametocytes, 24 h; inhibition, % at 10.9 µM;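 active = inhibition above the mean plus 3 SD of compounds within the control limits, set per campaign, cut at about 38% in these data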
MEKK2 WT-MEK5 = modulators of MEK5 binding to wildtype MEKK2, primary screen, biochemical, multiplex bead flow cytometry, Alexa488-MEK5. Mitogen-activated protein kinase kinase kinase 2 (Homo sapiens), Q9Y2U5. AID 1531, 2009. 290,000 tested, 1.1% active. binding response (% of control), % at 10 µM. Alexa488-MEK5 binding to MEKK2 WT; actives lie on both sides; in the data active = binding response below about 67% or above about 130%
MEKK3 PB1 HTS = modulators of MEKK3-MEK5 PB1 binding, primary screen, biochemical, wildtype MEKK3, multiplex bead flow cytometry, Alexa488-MEK5. Mitogen-activated protein kinase kinase kinase 3 (Homo sapiens), Q99759. bead-based flow cytometry, Alexa488-MEK5 binding to MEKK3; actives lie on both sides; 0 = blocked by unlabeled MEK5, 100 = vehicle. binding response (% of control), % at 10 µM. 290,000 tested, 1.4% active. AID 1529, 2009;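 active = binding response more than 3 SD above or below the average of its plate-row segment, actives on both sides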;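 note: Alexa488 bead fluorescence after subtracting the streptavidin-only scavenger bead signal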
Target sequence (Q99759 whole entry, looked up): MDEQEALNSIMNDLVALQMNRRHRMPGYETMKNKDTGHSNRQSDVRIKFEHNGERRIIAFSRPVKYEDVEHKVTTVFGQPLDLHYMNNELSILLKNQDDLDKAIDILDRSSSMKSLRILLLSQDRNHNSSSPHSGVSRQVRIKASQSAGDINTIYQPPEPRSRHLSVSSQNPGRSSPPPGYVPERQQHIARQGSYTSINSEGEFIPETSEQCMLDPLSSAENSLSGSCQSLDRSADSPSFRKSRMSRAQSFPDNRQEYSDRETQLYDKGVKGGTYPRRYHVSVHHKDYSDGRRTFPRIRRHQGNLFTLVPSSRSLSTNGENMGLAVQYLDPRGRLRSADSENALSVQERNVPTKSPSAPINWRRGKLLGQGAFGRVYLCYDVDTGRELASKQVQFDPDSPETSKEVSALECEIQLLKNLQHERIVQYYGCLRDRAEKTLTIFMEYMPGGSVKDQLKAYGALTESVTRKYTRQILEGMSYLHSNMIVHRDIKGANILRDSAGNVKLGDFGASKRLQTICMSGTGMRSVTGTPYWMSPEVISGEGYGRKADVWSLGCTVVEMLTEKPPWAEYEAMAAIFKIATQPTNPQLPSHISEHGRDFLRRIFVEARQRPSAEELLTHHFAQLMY
MEKK2wt confirm = modulators of MEK5 binding to wildtype MEKK2, confirmation, biochemical, single concentration, multiplex bead flow cytometry | shares compounds with MEKK3 PB1 HTS | Alexa488-MEK5 binding to MEKK2 WT; actives lie on both sides | binding response (% of control), % at 10 µM | 5,900 tested, 2.4% active | AID 1892, 2009; in the data active = binding response below about 16% or above about 210%; inactive = in between
MEKK2mut confirm = mutant MEKK2 PB1-MEK5 binding signal retest – biochemical, single concentration, multiplex bead flow cytometry, confirmation; shares compounds with MEKK3 PB1 HTS; Alexa488-MEK5 binding to MEKK2 mutant; percent response, % at 10 µM; 5,900 tested, 2% active; AID 1893, 2009; in the data active = percent response mostly above about 71%, no sharp cut-off; inactive = mostly below about 38%;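 note: higher means compound restores mutant binding toward wildtype level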
MEKK3 confirm = MEKK3 wild-type PB1 binding to MEK5, inhibitors, confirmation, biochemical, bead multiplex flow cytometry, single concentration, wildtype; shares compounds with MEKK3 PB1 HTS; Alexa488-MEK5 binding to MEKK3; hits give low values; binding response (% of control), % at 10 µM; 5,900 tested, 1.8% active; AID 1894, 2009;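 active = binding response below 72% of control, or above a set upper limit, though filed actives all read lower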;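 note: lower values mean stronger disruption of MEK5 binding to MEKK3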
Each line names hits and unclear results; the compound was inactive in the other large screens (follow-up assays come after a bar, where shown); [ ] = remark or other dose.

Cc1cc2oc3cc(NCCC4CCCN4C)ccc3c(=O)c2cc1C (centres undefined)	MEKK2 WT-MEK5 178 (no result: Arbovirus anti) | MEKK2wt confirm inactive | MEKK2mut confirm inactive | MEKK3 confirm inactive
CCOc1ncnc2c1sc1nc(C)cc(C)c12	none (no result: Arbovirus anti)
Cn1cncc1C#Cc1ccc2cc(C3(O)CCCCC3)oc(=O)c2c1	none (no result: MEKK2 mut-MEK5, Arbovirus anti, MEKK2 WT-MEK5, MEKK3 PB1 HTS)
O=C(Nc1nc(-c2ccccc2)cs1)C1COc2ccccc2O1 (centres undefined)	none (no result: Pf gametocyte)
CCn1cc(C(=O)O)c(=O)c2cc(F)c(N3CCN(C(=S)NC(=O)c4ccc(OC)cc4)CC3)cc21	none (no result: Arbovirus anti, Pf gametocyte)
CC(C)C(C(=O)Nc1ccc(N2CCOCC2)cc1)N1C(=O)c2ccccc2C1=O (centres undefined)	MEKK2 WT-MEK5 -2.0[inhibitor], MEKK3 PB1 HTS 2.0[inhibitor] (no result: Pf gametocyte) | MEKK2wt confirm inactive | MEKK2mut confirm inactive | MEKK3 confirm inactive
CCOCCCNC(=S)NCCCNc1nc2cc3c(cc2cc1C#N)OCO3	MEKK2 WT-MEK5 -4.0[inhibitor], MEKK3 PB1 HTS 1.0[inhibitor] (no result: Pf gametocyte) | MEKK2wt confirm inactive | MEKK2mut confirm inactive | MEKK3 confirm inactive
CCC(CC)c1nnc(NC(=O)C2CC(=O)N(c3ccc4c(c3)OCCO4)C2)s1 (centres undefined)	MEKK3 PB1 HTS 135.0 | MEKK2wt confirm inactive | MEKK2mut confirm inactive | MEKK3 confirm 61.0
COc1ccc(-c2nnc3ccc(SCC(=O)Nc4nccs4)nn23)cc1OC	MEKK3 PB1 HTS 128 | MEKK2wt confirm inactive | MEKK2mut confirm inactive | MEKK3 confirm inactive
CC(C)[C@H](NC(N)=O)C(=O)Nc1ccc(Oc2ccccc2)cc1	MEKK3 PB1 HTS 42[inhibitor] | MEKK2wt confirm inactive | MEKK2mut confirm inactive | MEKK3 confirm inactive
Cc1ccc(-n2nc3c(=O)n(C(C)C(=O)NC4CC4)nc(C)c3c2C)cc1 (centres undefined)	none (no result: Arbovirus anti, Pf gametocyte)
Cc1ccc(OCCN2CCN(CC(O)Cn3c4ccccc4c4ccccc43)CC2)cc1 (centres undefined)	MEKK2 mut-MEK5 59, MEKK2 WT-MEK5 239 (no result: Pf gametocyte) | MEKK2wt confirm inactive | MEKK2mut confirm inactive | MEKK3 confirm inactive
Cc1ccc(C(=O)CSc2ncnc3ccccc23)o1	none
Cc1nc(CS(=O)(=O)c2ccc(Cl)cc2)sc1C(=O)O	MEKK3 PB1 HTS 129 (no result: Arbovirus anti) | MEKK2wt confirm inactive | MEKK2mut confirm inactive | MEKK3 confirm inactive
Cc1nc2ccccc2c(=O)n1/N=C/c1ccccc1OC(F)F	none (no result: Arbovirus anti, Pf gametocyte)
CCn1c(=N)n(CC(=O)c2ccc(Cl)c(Cl)c2)c2ccccc21	none (no result: Arbovirus anti, Pf gametocyte)
Cc1ccc(S(=O)(=O)NN2C(=O)c3ccccc3NC2c2ccccn2)cc1 (centres undefined)	none
Cc1ccc(Cn2c(=N)n(CC(O)COc3ccccc3)c3ccccc32)cc1 (centres undefined)	MEKK2 WT-MEK5 134 (no result: Pf gametocyte) | MEKK2wt confirm inactive | MEKK2mut confirm inactive | MEKK3 confirm inactive
CSc1scc2c1-c1nc(SCC(=O)C(C)(C)C)ncc1CC2	MEKK3 PB1 HTS 66[inhibitor] (no result: Arbovirus anti) | MEKK2wt confirm inactive | MEKK2mut confirm inactive | MEKK3 confirm inactive
COc1ccc(C(=O)COC(=O)CNC(=O)c2ccc(OC)cc2)cc1	none
CCOc1ccc(CSC(=N)N)cc1Cl	none (no result: Arbovirus anti)
CCOC(=O)c1c(-c2cccs2)csc1NC(=O)c1ccncc1	none
COc1ccccc1OCC(=O)NCCSCc1ccc(Cl)cc1	MEKK3 PB1 HTS 132 (no result: Pf gametocyte) | MEKK2wt confirm inactive | MEKK2mut confirm inactive | MEKK3 confirm inactive
CCOC(=O)CN1C=C(c2ccc3ccccc3n2)C(C[N+](=O)[O-])c2ccccc21 (centres undefined)	MEKK2 mut-MEK5 82, MEKK2 WT-MEK5 67 (no result: Pf gametocyte) | MEKK2wt confirm inactive | MEKK2mut confirm inactive | MEKK3 confirm inactive
COc1cc(C(=O)Nc2ccc(S(=O)(=O)N3CCc4ccccc43)cc2)cc(OC)c1OC	none
Cn1cnc(S(=O)(=O)Nc2ccc(OC(F)F)cc2)c1	none (no result: Arbovirus anti)
Cc1cc(/C=C2\C(=O)NN(c3ccccc3)C2=O)c(C)n1-c1ccccc1O	MEKK2 WT-MEK5 32[inhibitor], MEKK3 PB1 HTS 36[inhibitor] (no result: Arbovirus anti) | MEKK2wt confirm inactive | MEKK2mut confirm inactive | MEKK3 confirm inactive
O=C(NCc1ccc(Cl)cc1)C(=O)NCC1OCCN1C(=O)c1cccs1 (centres undefined)	MEKK3 PB1 HTS 153 | MEKK2wt confirm inactive | MEKK2mut confirm inactive | MEKK3 confirm inactive
FC(F)(F)c1nnc2ccc(Cl)nn12	none
O=C(CSc1n[nH]c(Cc2ccccc2)n1)Nc1ccccc1Br	none (no result: Arbovirus anti, Pf gametocyte)
COc1ccccc1NS(=O)(=O)c1cccc(NC(=O)Nc2ccccc2)c1	none
CN(C)CCCN(C(=O)c1ccc2ccccc2c1)c1nc2cc3c(cc2s1)OCO3	MEKK2 mut-MEK5 24, MEKK2 WT-MEK5 142 (no result: Arbovirus anti, Pf gametocyte) | MEKK2wt confirm inactive | MEKK2mut confirm inactive | MEKK3 confirm inactive
